a7 integrin act: activates integrin-mediated alleviation for muscular dystrophy | alpha7betagal myoblasts, beta-gal FDG fluorescence, 48 h | Potency, µM (titrated, usually from 38.3 µM), for inactives: at the top dose activation, most hits filed as activators | actives 0.064% (n = 350,000) | AID 624291;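 note: potency is the fitted concentration of half-maximal effect; 100% = response of the positive control SU9516; nearly all actives have a fitted effect of over 60% in size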
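alpha7betagal+/- myoblasts (passage 13, 250/well) treated 48 h at 37C with compounds at 1:260 dilution of DMSO stock. Lysed, then beta-galactosidase activity read as FDG fluorescence (ex 480/em 540) after 30 min, with pre-read for autofluorescence.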
Eya2 inh: Eya2 (human) phosphatase inhibition. Potency, µM (top dose mostly 76.9 µM), for the others: at the highest dose activity, negative = inhibition, usual class: inhibitors. recombinant Eya2, OMFP fluorescence dephosphorylation (OMFP is methylfluorescein phosphate). actives 0.006% (n = 330,000). O00167. AID 488837; note: potency is the fitted concentration of half-maximal effect; % is set by controls: 0 for no effect and ±100 for the full control effect
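Eya2 (0.2 uM) preincubated 10 min at ambient with compound, then OMFP substrate added at 50 uM; 10 min reaction in 50 mM HEPES pH 7.5, 50 mM NaCl, 5 uM MgCl2, 0.05% BSA, 1 mM DTT. Fluorescence read at Ex 485/Em 525 nm.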
TCR activator: T cell receptor activation; primary human leukocytes, anti-CD3, IL-2 HTRF, 48 h; Potency, µM (titrated, usually from 9.22 µM), without a hit: at the top dose activation of IL-2 secretion, actives largely listed as activators; 330,000 tested, under 10 active; note: % of control where 0% means no effect
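HTRF read-out of IL-2 secretion: europium cryptate donor excited at 320nm, d2 acceptor emission at 665nm. Cells were primary human leukocytes incubated 48 hr with compounds and a-CD3 beads, supplying TCR signal only.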
TSHR antagonist: antagonists of human thyroid stimulating hormone receptor; P16473; TSHR-expressing cells, TSH-stimulated cAMP HTRF, 2 h; active compounds read low; activity change, negative = inhibition, % at 11.5 µM; actives 0.2% (n = 330,000); AID 504810;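 active = activity change below a set negative limit, meaning inhibition stronger than a set level, cut at about -70% in these data; inconclusive = activity change between two set negative limits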; note: % is set by controls: 0 for no effect and ±100 for the full control effect
Target sequence (P16473 whole entry, looked up): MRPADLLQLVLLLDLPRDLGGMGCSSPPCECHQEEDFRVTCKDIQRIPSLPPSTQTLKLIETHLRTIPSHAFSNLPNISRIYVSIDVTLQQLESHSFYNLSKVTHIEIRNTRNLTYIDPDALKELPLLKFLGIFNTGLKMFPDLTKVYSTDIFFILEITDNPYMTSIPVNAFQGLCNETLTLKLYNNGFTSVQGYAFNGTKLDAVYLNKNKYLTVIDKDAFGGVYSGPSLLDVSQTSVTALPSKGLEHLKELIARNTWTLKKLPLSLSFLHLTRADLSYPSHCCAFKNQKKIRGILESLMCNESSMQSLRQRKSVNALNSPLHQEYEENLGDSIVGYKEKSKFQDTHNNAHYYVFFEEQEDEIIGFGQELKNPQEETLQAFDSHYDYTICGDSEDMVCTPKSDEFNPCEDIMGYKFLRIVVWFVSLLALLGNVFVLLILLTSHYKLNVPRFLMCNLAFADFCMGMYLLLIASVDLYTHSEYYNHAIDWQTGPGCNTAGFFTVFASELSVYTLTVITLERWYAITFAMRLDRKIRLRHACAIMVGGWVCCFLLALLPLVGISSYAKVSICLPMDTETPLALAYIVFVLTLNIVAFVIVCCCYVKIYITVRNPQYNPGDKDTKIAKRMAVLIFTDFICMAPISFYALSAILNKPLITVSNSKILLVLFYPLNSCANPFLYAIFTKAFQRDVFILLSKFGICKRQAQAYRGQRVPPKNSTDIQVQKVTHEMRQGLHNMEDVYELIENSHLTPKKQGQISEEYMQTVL
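Cell-based HTRF cAMP assay; TSHR cells + compound, TSH EC80 (4nM final), 2 h, 37 deg C. Lysis with anti-cAMP cryptate and cAMP-d2, 30 min RT, read 665/620 nm.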
Starred values were filed as active, the others as inactive; ? = inconclusive; · = no result given; [ ] = remark or other dose. Rows were chosen to be rich in hits. Some 0.24% of all compounds tested hit in one or more screens of this group. Unless noted, calls come from the whole dose curve; as a rule, active = well fitted curve in the direction sought with a large enough effect; inconclusive = small, poorly fitted or top-dose-only effect, or another doubt; inactive = no such curve, though single readings can be large; an effect the other way counts as inactive or inconclusive.

SMILES | a7 integrin act | Eya2 inh | TCR activator | TSHR antagonist
CCS(=O)(=O)c1ncc(Cl)c(C(=O)Nc2ccc(S(=O)(=O)N(C)c3ccccc3)cc2)n1 | -75.4% | 0.2% | -4.5% | -91.8*
Nc1nc2nc[nH]c2c(=O)[nH]1 | · | -24.0% | -2.8% | -71.1*
CC[C@H](C)[C@H]1CNC(=S)N1CC1CCN(CCC(C)C)CC1 | 3.5% | · | · | ·
COc1cccc(NC(=S)N2CCCN(Cc3ccc(F)cc3)C2)c1 | 27.2% | -11.5% | -3.7% | -104.4*
Cc1ccc(/C=N/NC(=O)c2nn(C)cc2Cl)cc1 | 15.5% | -7.7% | 1.1%[46.1 µM] | -0.6
N#Cc1c(NCc2ccccc2)ccnc1NCc1cccnc1 | 0.0% | 9.1% | 11.3% | -15.1
O=C(Nc1cccc(Cl)c1)c1cc(N=Nc2ccc([N+](=O)[O-])cc2Cl)ccc1O | 5.4% | -8.0% | 8.2% | -97.6*
Cn1nc(C(=O)NCC(=O)Nc2ccc(F)c(F)c2)ccc1=O | -0.2% | · | · | ·
CC(C)(C)CC(=O)Nc1nnc(C(F)(F)F)s1 | 6.6% | -7.7% | -1.0%[46.1 µM] | -15.1
Cc1ccc(C2=C(CC(=O)O)C(=O)CC2)cc1 | 4.47µM* | -9.5% | 2.5%[46.1 µM] | 3.8
COc1cc(NS(=O)(=O)c2ccc(-n3cccn3)cc2)cc(OC)c1 | 11.8% | · | · | ·
O=S(=O)(Nc1ccc(-c2csc(-c3ccccc3)n2)cc1)c1ccc(F)cc1 | -44.4% | 2.5% | -0.9% | -15.1
COc1cccc(-c2nc(CS(=O)(=O)CC(=O)N3CCCCC3)c(C)o2)c1 | 23.2% | 5.1% | -7.3% | -96.9*
Cn1c(-n2cccc2)c(-c2c(-c3ccccc3)[nH]c3c2c(=O)[nH]c(=O)n3C)c(=O)[nH]c1=O | · | -7.1% | · | -5.5
COC(=O)c1cnn(-c2ccc(C(=O)Nc3cccc(C(C)=O)c3)cc2)c1N | · | -13.5% | · | -16.3
O=C(Nc1cccc(Cl)c1)c1cccc(Oc2ccc([N+](=O)[O-])cc2Cl)c1 | -71.4% | -4.5% | -2.7%[46.1 µM] | -11.0
COc1ccccc1-c1cnc2c(c1)C(=O)N([C@@H](C)CO)C[C@@H](C)[C@H](CN(C)C(=O)c1cccnc1)O2 | 11.0% | · | · | ·
CS(=O)(=O)c1ncc(Cl)c(C(=O)Nc2ccc(OC(F)F)cc2)n1 | -55.6% | -10.4% | -2.8% | -73.6*
Cc1ccc(S(=O)(=O)N(Cc2ccccc2)c2ccccc2C(=O)N2CCCCC2)cc1 | 12.3% | 13.5% | 0.1% | -78.4*
COc1cccc(-c2nc(CS(=O)(=O)CC(=O)N3CCN(c4ccccn4)CC3)c(C)o2)c1 | 14.7% | 9.3% | -5.9% | 2.4
Cc1cc(C)c(NC(=O)CSc2nc3ncc(Br)cc3[nH]2)c(Cl)c1 | -26.4% | -0.1% | -0.7% | 2.0
COCCn1c(=N)c(S(=O)(=O)c2ccc(F)cc2)cc2c(=O)n3ccccc3nc21 | 12.6% | 9.4% | 2.7% | -17.5
COc1ccc(Nc2ncnc3ccc(C)cc23)cc1 | 3.55µM* | -9.9% | · | -5.2
O=C(CNC(=O)c1cccc(F)c1)N/N=C/c1cc(Br)ccc1OCc1ccccc1 | 10µM* | 12.5% | -8.2%[46.1 µM] | -12.4
Cc1ccc(NC(=O)CSc2nnc3c(n2)[nH]c2ccccc23)cc1 | -0.1% | -12.0% | -0.5% | 1.1
SMILES | a7 integrin act | Eya2 inh | TCR activator | TSHR antagonist
O=C1/C(=C\c2cc([N+](=O)[O-])ccc2O)SC(=S)N1Cc1ccc(Cl)cc1 | -58.2% | ? | 10.1% | -83.5*
O=c1c(Cc2c(F)cccc2Cl)c(O)ccn1Cc1ccc2c(c1)OCO2 | 5.9% | -4.5% | -13.1% | 6.2
COc1ccc([C@]23Cc4cc(OC)c(OC)cc4C(O2)C2=C(CC(C)(C)CC2=O)O3)cc1 | · | -4.2%[15.4 µM] | · | ·
COc1cc2c(cc1OC)C1O[C@](CCCCN3C(=O)c4ccccc4C3=O)(C2)Oc2c1c(=O)oc1ccccc21 | · | -3.6%[15.4 µM] | · | ·
O=C(Nc1nc(-c2ccccc2)cs1)c1ccc(N2CCOCC2)c([N+](=O)[O-])c1 | -40.9% | -11.1% | 1.7%[46.1 µM] | -101.1*
Cc1ccc(-c2csc(NC(=O)c3cc([N+](=O)[O-])ccc3N3CCOCC3)n2)cc1 | -7.9% | 13.5% | 1.2% | 1.6
COc1ccc(OCC(=O)Nc2cc(S(=O)(=O)N3CCCC3)ccc2Cl)cc1 | -13.2% | 9.7% | -6.9% | -1.7
N#CC(CC(=O)OCc1ccccc1)NC(=O)OCc1ccccc1 (stereo not drawn) | -11.4% | · | · | ·
CSCCC(NC(=O)c1ccco1)C(=O)NCC(C)(C)N1CCOCC1 (stereo not drawn) | ? | -3.8% | · | -7.8
COc1ccc(-n2nnnc2SCC(=O)NC2CCCC2)cc1OC | 0.5% | 12.6% | 11.5% | -91.7*
O=S(=O)(Nc1ccc(O)c(Sc2nc3ccccc3s2)c1)c1ccc(F)cc1 | -9.0% | 2.3% | -1.9%[46.1 µM] | -14.7
CN1CCN(C(=O)c2ccccc2N(Cc2ccccc2)S(=O)(=O)c2ccccc2)CC1 | 9.8% | -27.1% | 3.1%[46.1 µM] | 0.8
CC(=O)C1=C(O)C(=O)N(c2ccc(Br)cc2)C1c1cccc(F)c1 (stereo not drawn) | ? | 9.0% | · | 10.2
C=CCn1nc(C(=O)N2CCOCC2)cc1-c1sc(NC(=O)c2ccccc2)nc1C | 0.2% | · | · | ·
CCN1CCN(CCC2Oc3cc([N+](=O)[O-])ccc3NC2=O)CC1 (stereo not drawn) | 1.9% | -20.1% | 3.5% | -5.7
COc1nccc(NCc2ccccc2)c1C#N | 10µM* | · | 0.8% | ·
O=C(c1ccc2c(c1)OCO2)N1CCN(S(=O)(=O)c2ccc(Cl)cc2)CC1 | -0.4% | -0.5% | -3.4% | -96.1*
COc1ccc(C(C(=O)NC(C)(C)C)N(CCc2ccccc2)C(=O)CCC(=O)Nc2cc(C)on2)cc1 (stereo not drawn) | -15.0% | -12.2% | -1.4% | -105.7*
S=c1[nH]nc(Cn2cnc3ccccc32)n1-c1ccccc1 | 8.91µM* | 9.2% | 3.5% | 12.1
CC1=C(C(=O)OCC(Cl)(Cl)Cl)N2C(=O)C(NC(=O)Cc3ccccc3)C2SC1 (stereo not drawn) | 7.2% | -9.2% | -3.7% | -77.2*
CCCCC[C@]12Cc3ccccc3C(O1)C1=C(CC(C)(C)CC1=O)O2 | · | -3.2%[15.4 µM] | · | ·
CS(=O)(=O)c1ccc(N2CCN(c3ccccn3)CC2)c([N+](=O)[O-])c1 | 0.0% | 6.5% | 2.5% | -114.3*
O=C(O)c1ccccc1-c1noc(-c2ccccc2F)n1 | · | -10.5% | · | 32.6
Cc1ccc(S(=O)(=O)CCC(=O)c2cccc([N+](=O)[O-])c2)cc1 | -59.5% | -12.9% | · | -104.7*
CC(=O)C1=C(O)C(=O)N(c2ccc(O)cc2)C1c1cccc(F)c1 (stereo not drawn) | -4.2% | -12.5% | 3.8% | -80.2*
O=C(c1ccccc1)c1ccc(N2CCN(C(=O)c3ccc(F)cc3F)CC2)c(F)c1 | -18.3% | · | · | ·
Cc1cccc(C)c1OCCCn1ccnc1 | -8.3% | -12.3% | · | -130.0*
CC(C)(C)N/C=C(\C#N)S(=O)(=O)c1ccc(Br)cc1 | 11.2µM* | 4.4% | 0.0% | 0.8
Cn1cc(Cl)c(C(=O)N/N=C/c2ccc3c4c(cccc24)CC3)n1 | 4.2% | -4.2% | 2.2% | -79.9*
Cc1ccccc1-c1nc(Cc2ccccc2)no1 | 24.5% | -26.7% | 1.5% | 7.2
